Among all 140,000 compounds or so, about 4,300 (3.1%) were called active. Another 21% or so got no clear call; they are omitted. For the sample, actives were picked, then their nearest neighbours and some compounds at random. A number with no mark means an inactive call.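 How the source made its calls: active means readout at or below -70, meaning at least 70% loss of cells showing the perinucleolar compartment, a nuclear body marking cancer cells; inconclusive means readout between -30 and a set limit; inactive means the rest.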
Assay: High Content Assay for Compounds that inhibit the Assembly of the Perinucleolar Compartment;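 further: plate controls were DMSO wells for no effect and camptothecin positive control wells for full effect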
Settings: PC3M PTB-GFP, PNC prevalence imaging, 16 h; at 10 µM; hits give low values
Text: High Content Assay for Compounds that inhibit the Assembly of the Perinucleolar Compartment NIH Chemical Genomics Center [NCGC] NIH Molecular Libraries Probe Centers Network [MLPCN] MLPCN Grant: MH082371-01A2 Assay Submitter (PI): Sui Huang, Northwestern University, Feinberg School of Medicine, Cell and Molecular Biology, Chicago, Illinois. The perinucleolar compartment (PNC) is a non-membrane-bound nuclear subdomain that is associated with but structurally distinct from the nucleolus. The PNC is a heritable trait, in which the number of PNCs per cell in daughter cells often mimics that of their mother cells. The PNC is heterogeneous in shape, is stable through interphase, disassembles during mitosis, and reassembles in early G1. The PNC is concentrated with newly synthesized RNA polymerase III (pol III) RNAs (MRP RNA, RNAse P H1 RNA, hY RNAs[hY1, 2, 5], Alu RNA, and SRP [7SL] RNA) and RNA binding proteins (nucleolin, PTB, CUG-BP, KSRP, Raver1, Raver2, and Rod). […] Extensive in vitro studies have shown that the PNC is unique to tumor cells and preferentially forms in tumor cells derived from solid tissues. Examination of cancer cell lines from various origins and malignant capacities has shown that PNC prevalence correlates with the malignancy of tumors and has the potential to be developed as a pan-cancer prognostic marker. […] Although the PNC is associated with a DNA locus and a handful of components have been identified, much remains to be investigated regarding the structure and function of the PNC and its mechanistic link to cancer. We have previously shown that PNC prevalence reduction is a valid strategy to identify compounds that can be used to study the structure and function of the PNC. It is necessary, however, to create a screening platform that is able to test a large number of compounds in an automated fashion. Here we report the development and robustness of an automated whole-cell phenotypic image-based screening assay that is capable of identifying such compounds.
PNC High Content Imaging Assay Procedure: 1. Cells at a density of 75-90% confluency in T175 flasks were harvested using 7 ml TrypLE Express cell dissociation reagent. After dissociation (5 minutes room temperature incubation) 10 ml of complete media was added to the TrypLE/cell suspension. The liquid was transferred to a 50 ml Conical tube and cells were pelleted at 1000 RPM for 5 min. Supernatant was removed and cells were resuspended to a final density of 150-200 cells/ul in complete media. 2. Cells were plated in 5 ul volume (750-1000 cells/well) into 1536 well Black uclear Aurora Low Base plates and allowed to recover and adhere at 37 C in a humidified 5% CO2 incubator for 4 hours. 3. After 4 hour incubation, compound libraries (23 nl of […] in columns 5-48) were transferred to the plates in duplicate using a 1536 well pintool. Camptothecin positive control (59 uM final) was added to column 2 and 1:3 dilutions of camptothecin was added to column 3. DMSO negative controls were present in columns 1 and 4. 4. After a 16 hour incubation in the 37 C incubator, cells were fixed by the addition of 4 ul of 6% EM grade paraformaldehyde (containing 0.1% triton X 100) directly to the cells. The plates were incubated at room temperature for 20 minutes. The liquid was removed using a 32 channel Kalypsys aspirator and the fixed cells were washed twice with 5 ul PBS followed by a final addition of 5 ul PBS containing 1 ug/ml Hoechst 33342. 5. Fixed plates were sealed and sotred at 4C until imaged. 6. Plates were imaged on an InCell 1000 automated microscope using a 20 x objective, a standard FITC filter set, no camera binning, and an exposure time of ~100-150 msec/well. 7. Data analysis. PNC prevalence was determined using the Multitarget analysis module from InCell Workstation software (V3.5 ) and analysis was run on a quad core workstation using the Incell Developer Toolbox (V1.7). […]
In the case of `CCOC(=O)NN1C(=O)c2ccccc2NC1c1ccccc1O` (centres undefined), the activity change (PNC), negative = inhibition is reported as 19.7%.
Work on `O=C(NC(=S)NC1CCSC1=O)c1ccccc1F` (centres undefined) yielded an activity change (PNC), negative = inhibition of 12.8%.
Work on `CCOC(=O)c1c(NC(=O)c2ccc(N3CCOCC3)c([N+](=O)[O-])c2)sc(C)c1C` yielded an activity change (PNC), negative = inhibition of 28.7%.
Work on `Cc1cc(C)cc(OCC(=O)Nc2nc3ccc([N+](=O)[O-])cc3s2)c1` yielded an activity change (PNC), negative = inhibition of 84.2%.
In the case of `Clc1ccc(CSc2nnc(/C=C/c3ccccc3)o2)c(Cl)c1`, the activity change (PNC), negative = inhibition is reported as -87.5% (active).
Molecule `CN1CCC(=NNC(=O)c2ccc(N(Cc3ccc(Cl)cc3)S(C)(=O)=O)cc2)CC1` has an activity change (PNC), negative = inhibition of -4.47%.
Work on `Cc1cnc(C(=O)OCC(=O)Nc2ccc(Cl)cc2Cl)cn1` yielded an activity change (PNC), negative = inhibition of 261%.
Work on `COc1cc(C(=O)Nc2cc(C(F)(F)F)ccc2N2CCOCC2)ccc1O` yielded an activity change (PNC), negative = inhibition of 44.6%.
Work on `CCCCC(=O)Nc1ccc(C(=O)Nc2cc(C(F)(F)F)ccc2Cl)cc1` yielded an activity change (PNC), negative = inhibition of 22.8%.
For `CCc1ccccc1NC(=O)CN(C)C(=O)COc1ccc(C)nc1[N+](=O)[O-]`, the activity change (PNC), negative = inhibition was -8.07%.
`CCOC(=O)c1c(C)n(C)c2ccc(OC)c(NS(=O)(=O)CC)c12` gave an activity change (PNC), negative = inhibition of -8.82%.
In the case of `COC(=O)c1cc(C(=O)OC)cc(N2C(=O)CC(N3CCN(c4ccccc4)CC3)C2=O)c1` (centres undefined), the activity change (PNC), negative = inhibition is reported as -94.7% (active).
Molecule `CCOc1ccc(-c2n[nH]c(=S)n2/N=C/c2cc3c(cc2[N+](=O)[O-])OCO3)cc1` has an activity change (PNC), negative = inhibition of 25.2%.
`Cc1ccc(OCCOCCOc2ccc(Br)cc2/C=N\NC(=O)c2ccncc2)cc1` gave an activity change (PNC), negative = inhibition of -9.62%.
With `Cc1cnc(NC(=O)CSc2nnc(-c3ccccc3)n2Cc2ccccc2)s1` the activity change (PNC), negative = inhibition was -8.74%.
With `CCOC(=O)COc1ccc([N+](=O)[O-])cc1` the activity change (PNC), negative = inhibition was 14.3%.
With `C=CCn1c(SCC(=O)NC23CC4CC(CC(C4)C2)C3)nc(O)cc1=O` the activity change (PNC), negative = inhibition was -100% (active).
For `COc1ccc(-c2cc(C(=O)NCc3ccco3)no2)cc1OC`, the activity change (PNC), negative = inhibition was -7.14%.
Molecule `COc1ccc(-c2nc(SCC(=O)N3CCOCC3)n[nH]2)cc1` has an activity change (PNC), negative = inhibition of -17.8%.
In the case of `Cc1nc(NCc2ccccc2)c(C(N)=O)c2c1COC(C)(C)C2`, the activity change (PNC), negative = inhibition is reported as -122% (active).
`COc1ccc(-c2nc(CS(=O)CC(=O)NCc3ccccn3)c(C)o2)cc1` (centres undefined) showed an activity change (PNC), negative = inhibition of -19.8%.
Work on `COc1ccc(-c2cc(C(=O)NC(Cc3c[nH]c4ccccc34)C(=O)O)c(C)o2)cc1OC` (centres undefined) yielded an activity change (PNC), negative = inhibition of 41%.
With `COC(=O)c1cc(NC(=O)Cc2ccccc2[N+](=O)[O-])ccc1Cl` the activity change (PNC), negative = inhibition was -21.5%.
`CCCCc1cc(=O)oc2cc(C)cc(OCc3nn[nH]n3)c12` gave an activity change (PNC), negative = inhibition of 9.68%.
Work on `COC(=O)c1sccc1NC(=O)c1cc(OC)c(OC)c(OC)c1` yielded an activity change (PNC), negative = inhibition of 81.2%.
With `Cc1cccc(N2CCN(C(=O)c3ccccc3NC(=O)C3CCCCC3C(=O)O)CC2)c1` (centres undefined) the activity change (PNC), negative = inhibition was 0.826%.
`N#C/C(=C\c1ccccc1C(F)(F)F)C(=O)Nc1ccccc1F` gave an activity change (PNC), negative = inhibition of -16.5%.
In the case of `c1n[nH]c(NCc2ccc3c(c2)OCO3)n1`, the activity change (PNC), negative = inhibition is reported as -81.5% (active).
`COc1ccc(C2CC(=O)Nc3cc(C)c(C)cc32)c(OC)c1OC` (centres undefined) gave an activity change (PNC), negative = inhibition of -26.4%.
For `O=C(CN1CCOCC1)N1CCCc2c1c(=O)oc1ccc(OCc3ccccc3)cc21`, the activity change (PNC), negative = inhibition was -90.3% (active).
Molecule `O=C1/C(=C\c2ccccc2Cl)SC(=S)N1CCC(=O)N1CCCc2ccccc21` has an activity change (PNC), negative = inhibition of 47.3%.
For `COc1ccc(-c2ccnc(SCC(=O)N3CCOCC3)n2)cc1`, the activity change (PNC), negative = inhibition was -100% (active).
For `CCCCn1c(SCc2ncc(-c3ccccc3)o2)nc2cc(S(N)(=O)=O)ccc21`, the activity change (PNC), negative = inhibition was 27%.
For `C/C(CC(=O)Nc1ccc(Cl)cc1)=N\NC(=O)C(=O)NCCO`, the activity change (PNC), negative = inhibition was -81.9% (active).
With `CC(C)=C(NC(=O)c1ccccc1)C(=O)N/N=C(\C)c1ccccc1O` the activity change (PNC), negative = inhibition was 6.63%.
In the case of `CN(C)S(=O)(=O)c1ccc(N2CCCC2=O)c([N+](=O)[O-])c1`, the activity change (PNC), negative = inhibition is reported as 43.2%.
For `COc1ccccc1N1CCN(C(=O)c2cc(-c3ccc(Br)cc3)on2)CC1`, the activity change (PNC), negative = inhibition was 15.5%.
In the case of `O=C(COC(=O)c1c2c(nc3ccccc13)CCCC2)c1ccc(Br)s1`, the activity change (PNC), negative = inhibition is reported as 17.9%.
Work on `COc1ccccc1N1CCN(C(=O)c2cc(-c3ccc(Cl)c(Cl)c3)on2)CC1` yielded an activity change (PNC), negative = inhibition of 321%.
With `O=C(O)CC(c1ccccc1)n1cnnn1` (centres undefined) the activity change (PNC), negative = inhibition was 2.72%.
With `CC(Sc1cccc[n+]1[O-])C(=O)Nc1cccc(S(=O)(=O)N2CCOCC2)c1` (centres undefined) the activity change (PNC), negative = inhibition was -7.27%.
With `c1ccc(-n2nc3ccccc3n2)cc1` the activity change (PNC), negative = inhibition was -3.58%.
For `O=C(Nc1cccc(S(=O)(=O)N2CCCCC2)c1)c1ccc2c(c1)OCO2`, the activity change (PNC), negative = inhibition was -20.4%.
Molecule `CC(C)(C)c1ccc(/C=C/C(=O)Nc2ncccn2)cc1` has an activity change (PNC), negative = inhibition of 15.2%.
In the case of `COCCn1c(C)cc(C(=O)CSc2ncnc3sc4c(c23)CCC4)c1C`, the activity change (PNC), negative = inhibition is reported as -100% (active).
Work on `CCNS(=O)(=O)c1ccc(NC(=O)Nc2cccc(C(F)(F)F)c2)cc1` yielded an activity change (PNC), negative = inhibition of -8.69%.
Molecule `CCCCN1C(=O)c2ccc(C(=O)Nc3ccc(S(=O)(=O)N(C)C)cc3)cc2C1=O` has an activity change (PNC), negative = inhibition of -17.6%.
With `Cc1ccccc1NC(=O)CNc1ccccc1N1CCCCC1` the activity change (PNC), negative = inhibition was -94.9% (active).
For `COc1ccc(/C=C/C(=O)OCC(=O)NCc2cccs2)cc1OC`, the activity change (PNC), negative = inhibition was -1.51%.
For `Cc1ccc(C2=NN(C(=O)CSc3nc(N)cc(N)n3)C(c3ccco3)C2)cc1` (centres undefined), the activity change (PNC), negative = inhibition was -113% (active).
For `Cc1cc(N2CCOCC2)nc(-c2ccc(Br)cc2)n1`, the activity change (PNC), negative = inhibition was -19.2%.
With `COCCNC(=O)c1ccc(N2CCC3(CC2)OCCO3)c([N+](=O)[O-])c1` the activity change (PNC), negative = inhibition was -24.5%.
In the case of `CCCCC(C(=O)OCC(=O)c1ccc(OC)cc1)N1C(=O)c2ccccc2C1=O` (centres undefined), the activity change (PNC), negative = inhibition is reported as -100% (active).
In the case of `Cc1ccccc1-c1nnn(CC(=O)c2ccc(S(=O)(=O)N3CCCC3)cc2)n1`, the activity change (PNC), negative = inhibition is reported as -100% (active).
With `Cc1nn(Cc2ccc(F)cc2)c(C)c1NC(=O)c1cccnc1Cl` the activity change (PNC), negative = inhibition was -102% (active).
With `CCOc1cccc(-c2nnc3sc(COc4ccc(OC)cc4)nn23)c1` the activity change (PNC), negative = inhibition was -29.7%.
For `CCOC(=O)Cc1csc(NC(=O)CSc2ccc(Br)cc2)n1`, the activity change (PNC), negative = inhibition was 34.9%.
`O=C(NC1CCCC1)C(NS(=O)(=O)c1ccc(Br)s1)c1ccccc1` (centres undefined) showed an activity change (PNC), negative = inhibition of 48.1%.
In the case of `O=C(CNCc1ccc(F)cc1)Nc1ccccc1-c1ccccc1`, the activity change (PNC), negative = inhibition is reported as 23.9%.

Source: PubChem BioAssay AID2417 (National Center for Advancing Translational Sciences (NCATS), 2010)
